How the values were obtained:
Assay in all cases: DAPPL (digital affinity profiling via proximity ligation, sequencing); 10 mM Tris-HCl pH 7.5, 50 mM NaCl, 1 mM DTT, 4% glycerol, room temperature, 30 min; GST-TFs on glutathione beads, 16-mer random dsDNA library, 0.1% formaldehyde crosslink after washing; high values mean tight binding
Details in all cases: protein: recombinant; tags: N-terminal GST; dsDNA, one strand shown
FLI1 = biological target: T1, FLI1 (Homo sapiens, UniProt Q01543 1-452)
T1 sequence: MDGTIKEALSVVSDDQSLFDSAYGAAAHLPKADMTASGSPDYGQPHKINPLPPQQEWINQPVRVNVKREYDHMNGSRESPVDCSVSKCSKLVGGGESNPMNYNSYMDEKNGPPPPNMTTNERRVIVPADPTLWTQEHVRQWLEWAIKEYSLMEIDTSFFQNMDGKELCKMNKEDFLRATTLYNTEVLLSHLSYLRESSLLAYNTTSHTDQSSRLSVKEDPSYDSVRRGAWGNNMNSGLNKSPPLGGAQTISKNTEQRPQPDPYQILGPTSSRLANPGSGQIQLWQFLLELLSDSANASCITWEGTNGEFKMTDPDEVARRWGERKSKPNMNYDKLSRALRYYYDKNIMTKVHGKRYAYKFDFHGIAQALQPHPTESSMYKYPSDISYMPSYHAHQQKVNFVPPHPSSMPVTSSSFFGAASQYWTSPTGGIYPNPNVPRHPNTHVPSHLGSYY
Method in brief: (§1)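 After expression in yeast as GST fusions, human transcription factors were bound to glutathione beads, DNA-barcoded and mixed with a tag-only sample. The pools were incubated with 200 nmole of a 16-mer random double-stranded DNA library in Tris/NaCl/DTT/glycerol buffer (30 min, room temperature), washed and crosslinked with 0.1% formaldehyde. Proximity ligation with BsaI/T4 ligase ran for 1 h at 37 °C, before PCR amplification and sequencing on an Illumina NextSeq500. Binding signal is a hexamer's read frequency for a factor divided by its frequency for the tag-only sample.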

ELK1 = biological target: T2, ELK1 (Homo sapiens, UniProt P19419 1-428)
T2 sequence: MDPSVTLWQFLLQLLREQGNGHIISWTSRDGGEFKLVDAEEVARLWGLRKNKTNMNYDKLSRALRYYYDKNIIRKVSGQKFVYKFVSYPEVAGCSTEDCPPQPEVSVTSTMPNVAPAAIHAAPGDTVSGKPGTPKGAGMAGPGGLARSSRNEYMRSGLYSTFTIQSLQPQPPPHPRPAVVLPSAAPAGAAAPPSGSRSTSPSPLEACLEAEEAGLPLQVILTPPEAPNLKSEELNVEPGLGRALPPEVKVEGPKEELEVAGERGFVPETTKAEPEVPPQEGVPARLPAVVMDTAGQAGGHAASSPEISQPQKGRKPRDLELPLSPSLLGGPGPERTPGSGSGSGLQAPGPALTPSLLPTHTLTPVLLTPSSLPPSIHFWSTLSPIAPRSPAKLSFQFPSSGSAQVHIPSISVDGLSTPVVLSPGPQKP
Method in brief: as §1

GABPA = biological target: T3, GABPA (Homo sapiens, UniProt Q06546 1-454)
T3 sequence: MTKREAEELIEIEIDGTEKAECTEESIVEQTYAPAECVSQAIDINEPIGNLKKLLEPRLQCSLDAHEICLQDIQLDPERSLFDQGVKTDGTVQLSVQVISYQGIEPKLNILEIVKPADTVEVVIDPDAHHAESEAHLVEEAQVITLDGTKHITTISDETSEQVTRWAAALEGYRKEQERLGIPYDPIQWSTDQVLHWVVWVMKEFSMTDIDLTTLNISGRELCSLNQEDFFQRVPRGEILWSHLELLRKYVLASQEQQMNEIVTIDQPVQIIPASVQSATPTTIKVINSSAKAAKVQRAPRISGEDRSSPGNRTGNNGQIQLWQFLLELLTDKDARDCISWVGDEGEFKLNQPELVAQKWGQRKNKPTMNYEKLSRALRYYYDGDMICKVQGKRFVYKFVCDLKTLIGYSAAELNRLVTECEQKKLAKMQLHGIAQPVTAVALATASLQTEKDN
Method in brief: as §1

ERG = biological target: T4, ERG (Homo sapiens, UniProt P11308 1-479)
T4 sequence: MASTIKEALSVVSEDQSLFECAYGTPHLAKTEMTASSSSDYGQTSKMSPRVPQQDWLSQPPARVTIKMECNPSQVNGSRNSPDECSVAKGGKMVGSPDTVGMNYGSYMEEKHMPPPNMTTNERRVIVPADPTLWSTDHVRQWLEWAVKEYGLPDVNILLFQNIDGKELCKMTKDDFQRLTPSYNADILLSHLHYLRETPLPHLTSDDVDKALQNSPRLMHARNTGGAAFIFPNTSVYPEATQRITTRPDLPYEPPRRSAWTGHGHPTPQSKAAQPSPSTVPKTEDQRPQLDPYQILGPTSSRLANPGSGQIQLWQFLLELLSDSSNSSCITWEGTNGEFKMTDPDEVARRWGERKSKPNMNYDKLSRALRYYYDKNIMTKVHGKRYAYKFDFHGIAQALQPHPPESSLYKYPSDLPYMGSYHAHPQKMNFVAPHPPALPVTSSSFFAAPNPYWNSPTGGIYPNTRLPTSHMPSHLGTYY
Method in brief: as §1

ELF1 = ELF1 (Homo sapiens, UniProt P32519 1-619)
Method in brief: as §1

EHF = biological target: T5, EHF (Homo sapiens, UniProt Q9NZC4 1-300)
T5 sequence: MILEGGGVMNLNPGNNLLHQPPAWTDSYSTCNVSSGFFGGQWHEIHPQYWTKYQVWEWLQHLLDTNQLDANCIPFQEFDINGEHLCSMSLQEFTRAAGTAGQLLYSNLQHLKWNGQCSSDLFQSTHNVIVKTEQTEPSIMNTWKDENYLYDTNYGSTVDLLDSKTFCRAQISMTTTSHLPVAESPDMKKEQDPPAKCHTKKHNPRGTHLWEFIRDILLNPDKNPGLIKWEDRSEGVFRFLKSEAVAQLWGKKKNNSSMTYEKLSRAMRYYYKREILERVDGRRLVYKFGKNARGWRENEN
Method in brief: as §1

SPI1 = SPI1 (Homo sapiens, UniProt P17947 1-270)
Method in brief: as §1

SPIB = SPIB (Homo sapiens, UniProt Q01892 1-262)
Method in brief: as §1

ELK3 = biological target: T6, ELK3 (Homo sapiens, UniProt P41970 1-407)
T6 sequence: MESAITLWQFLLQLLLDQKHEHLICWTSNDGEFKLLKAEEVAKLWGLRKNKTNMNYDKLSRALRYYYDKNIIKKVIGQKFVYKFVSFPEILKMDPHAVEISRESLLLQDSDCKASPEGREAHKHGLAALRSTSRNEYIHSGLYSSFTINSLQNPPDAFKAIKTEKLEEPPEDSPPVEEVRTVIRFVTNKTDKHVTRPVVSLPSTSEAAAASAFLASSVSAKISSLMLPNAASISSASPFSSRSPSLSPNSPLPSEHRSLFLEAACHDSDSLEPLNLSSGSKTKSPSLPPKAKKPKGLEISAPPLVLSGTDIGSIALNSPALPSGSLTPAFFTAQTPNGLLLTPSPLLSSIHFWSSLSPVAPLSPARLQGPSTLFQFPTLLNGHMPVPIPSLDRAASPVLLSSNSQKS
Method in brief: as §1

FEV = biological target: T7, FEV (Homo sapiens, UniProt Q99581 1-238)
T7 sequence: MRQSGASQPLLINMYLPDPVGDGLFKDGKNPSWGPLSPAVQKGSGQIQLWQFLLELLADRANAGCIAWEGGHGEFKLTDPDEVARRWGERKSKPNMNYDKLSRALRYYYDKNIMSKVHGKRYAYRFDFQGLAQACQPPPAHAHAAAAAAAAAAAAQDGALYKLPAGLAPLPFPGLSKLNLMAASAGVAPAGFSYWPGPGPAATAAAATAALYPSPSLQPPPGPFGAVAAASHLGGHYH
Method in brief: as §1

ETV5 = ETV5 (Homo sapiens, UniProt P41161 1-510)
Method in brief: as §1

SPIC = biological target: T8, SPIC (Homo sapiens, UniProt Q8N5J4 1-248)
T8 sequence: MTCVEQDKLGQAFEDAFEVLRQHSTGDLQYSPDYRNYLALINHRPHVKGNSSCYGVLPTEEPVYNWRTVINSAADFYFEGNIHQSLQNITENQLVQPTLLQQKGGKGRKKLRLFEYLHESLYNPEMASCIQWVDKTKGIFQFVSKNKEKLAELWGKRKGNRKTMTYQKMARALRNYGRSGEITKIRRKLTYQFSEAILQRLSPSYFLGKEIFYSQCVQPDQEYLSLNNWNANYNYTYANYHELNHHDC
Method in brief: as §1

ELF4 = ELF4 (Homo sapiens, UniProt Q99607 1-663)
Method in brief: as §1

ETV1 = ETV1 (Homo sapiens, UniProt P50549 1-477)
Method in brief: as §1

ETV3L = biological target: T9, ETV3L (Homo sapiens, UniProt Q6ZN32 1-361)
T9 sequence: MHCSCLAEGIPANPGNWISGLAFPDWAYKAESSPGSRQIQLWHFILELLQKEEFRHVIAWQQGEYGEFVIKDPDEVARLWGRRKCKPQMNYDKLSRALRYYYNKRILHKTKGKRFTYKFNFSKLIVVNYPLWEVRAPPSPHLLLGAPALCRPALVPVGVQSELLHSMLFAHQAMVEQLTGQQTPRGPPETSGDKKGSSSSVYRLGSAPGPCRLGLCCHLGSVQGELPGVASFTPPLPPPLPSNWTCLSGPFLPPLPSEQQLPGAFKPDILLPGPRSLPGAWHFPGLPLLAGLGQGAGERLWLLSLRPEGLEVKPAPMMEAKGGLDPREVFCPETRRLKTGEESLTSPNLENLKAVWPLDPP
Method in brief: as §1

ETS2 = biological target: T10, ETS2 (Homo sapiens, UniProt P15036 1-469)
T10 sequence: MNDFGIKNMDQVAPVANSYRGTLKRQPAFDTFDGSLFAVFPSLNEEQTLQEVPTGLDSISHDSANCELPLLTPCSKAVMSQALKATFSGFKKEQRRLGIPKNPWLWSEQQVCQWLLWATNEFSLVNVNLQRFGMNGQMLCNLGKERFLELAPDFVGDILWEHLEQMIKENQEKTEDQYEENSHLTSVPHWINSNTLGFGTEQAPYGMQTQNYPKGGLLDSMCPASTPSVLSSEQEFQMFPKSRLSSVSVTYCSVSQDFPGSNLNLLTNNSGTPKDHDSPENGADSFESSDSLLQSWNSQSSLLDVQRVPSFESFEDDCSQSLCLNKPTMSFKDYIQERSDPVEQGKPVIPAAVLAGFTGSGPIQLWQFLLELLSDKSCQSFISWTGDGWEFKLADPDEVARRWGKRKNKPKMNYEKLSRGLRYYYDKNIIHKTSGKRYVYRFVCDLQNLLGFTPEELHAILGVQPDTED
Method in brief: as §1

SPDEF = biological target: T11, SPDEF (Homo sapiens, UniProt O95238 1-335)
T11 sequence: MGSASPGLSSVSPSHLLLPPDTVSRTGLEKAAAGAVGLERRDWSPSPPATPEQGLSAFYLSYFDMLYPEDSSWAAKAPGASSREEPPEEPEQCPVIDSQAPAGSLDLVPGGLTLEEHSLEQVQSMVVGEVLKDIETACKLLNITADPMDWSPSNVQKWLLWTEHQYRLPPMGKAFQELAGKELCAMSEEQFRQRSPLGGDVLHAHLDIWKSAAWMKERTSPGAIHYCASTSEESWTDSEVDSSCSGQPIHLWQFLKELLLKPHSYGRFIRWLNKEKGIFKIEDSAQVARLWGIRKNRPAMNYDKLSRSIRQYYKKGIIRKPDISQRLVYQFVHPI
Method in brief: as §1

ETV3 = biological target: T12, ETV3 (Homo sapiens, UniProt P41162-2 1-143)
T12 sequence: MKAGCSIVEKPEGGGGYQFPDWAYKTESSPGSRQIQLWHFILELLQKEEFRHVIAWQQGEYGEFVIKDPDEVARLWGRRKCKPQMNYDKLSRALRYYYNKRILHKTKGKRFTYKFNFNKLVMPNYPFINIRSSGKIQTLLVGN
Method in brief: as §1

ETV6 = ETV6 (Homo sapiens, UniProt P41212 1-452)
Method in brief: as §1

Chain of ETV5 (P41161 whole entry): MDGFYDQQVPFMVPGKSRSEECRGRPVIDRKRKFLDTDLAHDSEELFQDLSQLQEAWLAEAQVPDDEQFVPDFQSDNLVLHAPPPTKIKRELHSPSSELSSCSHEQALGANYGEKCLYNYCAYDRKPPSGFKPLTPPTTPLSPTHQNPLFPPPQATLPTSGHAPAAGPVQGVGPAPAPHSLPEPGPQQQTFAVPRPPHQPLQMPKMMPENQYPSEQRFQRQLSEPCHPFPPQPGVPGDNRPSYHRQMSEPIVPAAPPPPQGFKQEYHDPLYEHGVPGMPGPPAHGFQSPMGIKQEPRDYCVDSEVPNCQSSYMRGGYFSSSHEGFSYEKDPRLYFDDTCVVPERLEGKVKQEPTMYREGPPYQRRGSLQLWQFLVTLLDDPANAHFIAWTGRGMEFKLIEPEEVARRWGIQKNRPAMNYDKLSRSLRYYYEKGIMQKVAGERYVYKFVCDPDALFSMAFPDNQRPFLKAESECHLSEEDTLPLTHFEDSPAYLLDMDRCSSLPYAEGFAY
Chain of ELF1 (P32519 whole entry): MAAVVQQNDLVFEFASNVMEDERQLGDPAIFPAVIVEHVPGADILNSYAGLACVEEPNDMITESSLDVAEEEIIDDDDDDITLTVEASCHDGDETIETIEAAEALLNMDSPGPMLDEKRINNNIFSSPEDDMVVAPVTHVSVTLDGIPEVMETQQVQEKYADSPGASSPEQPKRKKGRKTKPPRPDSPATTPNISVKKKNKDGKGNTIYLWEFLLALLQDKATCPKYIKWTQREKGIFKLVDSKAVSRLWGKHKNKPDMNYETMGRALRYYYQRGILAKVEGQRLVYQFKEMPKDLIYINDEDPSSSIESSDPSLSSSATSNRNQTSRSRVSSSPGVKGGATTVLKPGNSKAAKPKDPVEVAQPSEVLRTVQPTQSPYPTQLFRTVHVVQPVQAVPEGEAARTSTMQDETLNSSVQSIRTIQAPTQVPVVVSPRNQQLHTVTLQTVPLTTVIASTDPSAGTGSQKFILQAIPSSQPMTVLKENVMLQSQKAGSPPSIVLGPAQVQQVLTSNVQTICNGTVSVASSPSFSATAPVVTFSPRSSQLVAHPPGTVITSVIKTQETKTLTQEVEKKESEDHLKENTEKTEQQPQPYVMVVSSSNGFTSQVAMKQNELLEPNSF
Chain of ETV6 (P41212 whole entry): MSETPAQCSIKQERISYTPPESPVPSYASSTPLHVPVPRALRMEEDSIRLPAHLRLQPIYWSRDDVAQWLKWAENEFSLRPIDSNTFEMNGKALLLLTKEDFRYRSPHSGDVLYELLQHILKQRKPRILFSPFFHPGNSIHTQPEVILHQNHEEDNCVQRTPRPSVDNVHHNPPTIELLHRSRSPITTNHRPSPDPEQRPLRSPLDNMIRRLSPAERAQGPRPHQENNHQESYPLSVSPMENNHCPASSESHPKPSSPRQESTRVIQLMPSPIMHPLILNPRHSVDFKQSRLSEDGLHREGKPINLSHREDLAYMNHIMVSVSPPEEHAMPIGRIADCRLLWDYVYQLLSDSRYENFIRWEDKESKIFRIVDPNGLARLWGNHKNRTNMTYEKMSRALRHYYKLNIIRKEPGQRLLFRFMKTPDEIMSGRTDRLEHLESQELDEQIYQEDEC
Chain of SPIB (Q01892 whole entry): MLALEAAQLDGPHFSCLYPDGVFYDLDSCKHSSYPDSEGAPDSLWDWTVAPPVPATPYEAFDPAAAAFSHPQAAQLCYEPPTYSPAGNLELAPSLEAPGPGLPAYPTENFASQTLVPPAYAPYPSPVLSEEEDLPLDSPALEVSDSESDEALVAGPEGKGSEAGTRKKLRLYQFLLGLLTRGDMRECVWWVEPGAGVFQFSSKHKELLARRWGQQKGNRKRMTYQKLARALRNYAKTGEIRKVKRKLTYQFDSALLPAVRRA
Chain of ETV1 (P50549 whole entry): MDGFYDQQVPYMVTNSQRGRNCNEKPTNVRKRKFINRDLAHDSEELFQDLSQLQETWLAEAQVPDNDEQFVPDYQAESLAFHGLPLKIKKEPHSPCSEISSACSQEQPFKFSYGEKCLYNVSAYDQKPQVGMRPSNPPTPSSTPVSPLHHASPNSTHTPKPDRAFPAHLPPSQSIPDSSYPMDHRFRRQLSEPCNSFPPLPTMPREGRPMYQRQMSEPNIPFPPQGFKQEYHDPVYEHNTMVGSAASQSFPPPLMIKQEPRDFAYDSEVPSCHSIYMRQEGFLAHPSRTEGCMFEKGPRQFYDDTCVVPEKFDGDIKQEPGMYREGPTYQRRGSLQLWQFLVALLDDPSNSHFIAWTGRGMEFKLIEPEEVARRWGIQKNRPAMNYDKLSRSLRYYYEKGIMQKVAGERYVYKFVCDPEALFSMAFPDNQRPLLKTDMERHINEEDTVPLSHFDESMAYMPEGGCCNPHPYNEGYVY
Chain of ELF4 (Q99607 whole entry): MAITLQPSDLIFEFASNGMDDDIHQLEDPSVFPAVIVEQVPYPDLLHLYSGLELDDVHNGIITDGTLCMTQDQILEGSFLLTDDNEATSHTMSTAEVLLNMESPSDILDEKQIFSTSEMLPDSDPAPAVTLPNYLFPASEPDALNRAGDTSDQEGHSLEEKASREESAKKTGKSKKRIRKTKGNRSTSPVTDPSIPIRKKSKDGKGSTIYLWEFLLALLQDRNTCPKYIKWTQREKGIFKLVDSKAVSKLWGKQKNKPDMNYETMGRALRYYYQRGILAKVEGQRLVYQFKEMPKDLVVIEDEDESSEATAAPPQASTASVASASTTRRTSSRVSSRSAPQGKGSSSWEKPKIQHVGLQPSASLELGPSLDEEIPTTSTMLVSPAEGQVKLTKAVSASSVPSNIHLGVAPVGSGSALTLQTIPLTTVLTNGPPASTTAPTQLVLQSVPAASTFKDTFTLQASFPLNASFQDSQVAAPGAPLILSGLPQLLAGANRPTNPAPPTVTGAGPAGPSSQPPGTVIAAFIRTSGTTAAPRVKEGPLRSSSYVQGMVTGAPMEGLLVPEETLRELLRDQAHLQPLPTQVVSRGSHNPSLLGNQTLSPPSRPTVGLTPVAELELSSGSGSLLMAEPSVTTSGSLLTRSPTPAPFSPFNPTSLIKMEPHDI

Sequence: GCTGCC
- binding signal (FLI1): 1.13 fold enrichment (6-mer frequency, TF over GST control)
- binding signal (ELK1): 1.08 fold enrichment (6-mer frequency, TF over GST control)
- binding signal (GABPA): 1.18 fold enrichment (6-mer frequency, TF over GST control)
- binding signal (ERG): 1.02 fold enrichment (6-mer frequency, TF over GST control)
- binding signal (ELF1): 1.03 fold enrichment (6-mer frequency, TF over GST control)
- binding signal (EHF): 1.24 fold enrichment (6-mer frequency, TF over GST control)
- binding signal (SPI1): 1.06 fold enrichment (6-mer frequency, TF over GST control)
- binding signal (SPIB): 1.03 fold enrichment (6-mer frequency, TF over GST control)
- binding signal (ELK3): 1.05 fold enrichment (6-mer frequency, TF over GST control)
- binding signal (FEV): 1.14 fold enrichment (6-mer frequency, TF over GST control)
- binding signal (ETV5): 1.04 fold enrichment (6-mer frequency, TF over GST control)
- binding signal (SPIC): 1.01 fold enrichment (6-mer frequency, TF over GST control)
- binding signal (ELF4): 1.06 fold enrichment (6-mer frequency, TF over GST control)
- binding signal (ETV1): 1.19 fold enrichment (6-mer frequency, TF over GST control)
- binding signal (ETV3L): 1.03 fold enrichment (6-mer frequency, TF over GST control)
- binding signal (ETS2): 1.08 fold enrichment (6-mer frequency, TF over GST control)
- binding signal (SPDEF): 1.09 fold enrichment (6-mer frequency, TF over GST control)
- binding signal (ETV3): 1.12 fold enrichment (6-mer frequency, TF over GST control)
- binding signal (ETV6): 1.13 fold enrichment (6-mer frequency, TF over GST control)

Reference: PMC7862700, “An all-to-all approach to the identification of sequence-specific readers for epigenetic DNA modifications on cytosine”
